Inconclusive results are not listed. Entries that show only a call come without a potency. Calls of active or inactive are those of the source. Unless noted, calls follow the shape of the dose curve; as a rule, active = well fitted curve in the direction sought with a large enough effect in the repeat runs; inconclusive = weak or mixed curves; inactive = no such curve, though single readings can be large; an effect the other way counts as inactive or inconclusive.
Experiments:
[1] = qHTS assay to identify aromatase inhibitors - cell viability counter screen (AID 743084);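 also: cells stimulated with testosterone during compound exposure; nearly all actives have a fitted effect of over 55% in size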; also: potency is read from the fitted curve at half-maximal effect
[2] = qHTS assay to identify small molecule that activate the aryl hydrocarbon receptor (AhR) signaling pathway - cell viability counter screen (AID 743086);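 also: HepG2 liver cells carrying the AhR DRE luciferase reporter; series mostly up to about 70 µM; nearly all actives have a fitted effect of over 45% in size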
Outline: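 Cytotoxicity counter screen: CellTiter-Fluor signal (30 min, 37 C) in 4000 HepG2 cells/well carrying the DRE-luciferase reporter, following 24 h compound exposure at 37 C.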

[3] = qHTS assay to identify small molecule antagonists of the peroxisome proliferator-activated receptor gamma (PPARg) signaling pathway - cell viability counter screen (AID 743194); details: Potency: co-treated with 50 nM rosiglitazone; also: nearly all actives have a fitted effect of over 55% in size
Outline: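 Viability was measured as CellTiter-Glo luminescence in GeneBLAzer PPARg UAS-bla HEK293H cells. These cells had been exposed 17 h at 37 C to compounds together with rosiglitazone at 50 nM final, with the beta-lactamase readout taken in the same wells.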

[4] = qHTS assay for small molecule agonists of the antioxidant response element (ARE) signaling pathway (AID 743202; active = well fitted activation curve with a large enough effect in the signal ratio in the repeat runs, not every such curve was filed as active; the % refers to the signal ratio; also: potency is read from the fitted curve at half-maximal effect)
Outline: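 Beta-lactamase reporter activity, read as fluorescence intensity, reflects ARE/Nrf2 pathway induction in HepG2 cells after 16 h compound exposure at 37 C; substrate loading was 2 h at room temperature.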

[5] = qHTS assay for small molecule activators of the heat shock response signaling pathway - cell viability counter screen (AID 743209); also: nearly all actives have a fitted effect of over 50% in size
Outline: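 Cytotoxicity counter screen run in the same wells as the heat-shock bla reporter assay: HeLa HSE-bla cells, 5 h compound exposure at 37 C, viability read by CellTiter-Glo luminescence.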

[6] = qHTS assay for small molecule activators of the heat shock response signaling pathway (AID 743210; active = well fitted activation curve with a large enough effect in the signal ratio in the repeat runs, with a control signal flat, not every such curve was filed as active; the % refers to the signal ratio;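 also: HeLa cells with beta-lactamase reporter driven by heat shock elements; series mostly up to about 63 µM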)
Outline: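 Fluorescence from a cleaved B/G FRET substrate (2.5 h, room temp) reports HSE-driven beta-lactamase in HeLa cells treated 5 h at 37 C with DMSO-dissolved compounds.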

[7] = qHTS assay to identify small molecule agonists of the peroxisome proliferator-activated receptor delta (PPARd) signaling pathway - cell viability counter screen (AID 743211); also: nearly all actives have a fitted effect of over 55% in size
Outline: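 Luminescent ATP viability assay (CellTiter-Glo, 30 min RT) in UAS-bla HEK293H cells carrying the PPAR delta reporter construct, 3000 cells/well, after a 17 h compound treatment at 37 C.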

[8] = biological target: Peroxisome proliferator-activated receptor delta (Homo sapiens) (UniProt Q03181); assay: qHTS assay to identify small molecule agonists of the peroxisome proliferator-activated receptor delta (PPARd) signaling pathway (AID 743212; calls by dose curve;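 also: HEK293H cells with PPARd UAS beta-lactamase reporter GeneBLAzer system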)
Outline: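 Steps: seed PPARd-bla HEK293H cells; incubate 5 h, 37 C, 5% CO2; add compounds in DMSO; incubate, 37 C; add LiveBLAzer B/G FRET substrate; hold 2 h at room temperature; measure fluorescence.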

[9] = qHTS assay to identify small molecule antagonists of the peroxisome proliferator-activated receptor delta (PPARd) signaling pathway - cell viability counter screen (AID 743213); also: nearly all actives have a fitted effect of over 50% in size
Outline: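 Same-well viability: cells pre-incubated 5 h, dosed with compound plus 300 nM L165041, kept 17 h at 37 C, FRET substrate 2 h RT, then CellTiter-Glo 30 min RT and luminescence.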

[10] = biological target: Peroxisome proliferator-activated receptor delta (Homo sapiens) (UniProt Q03181); assay: qHTS assay to identify small molecule antagonists of the peroxisome proliferator-activated receptor delta (PPARd) signaling pathway (AID 743215; active = well fitted inhibition curve with a large enough effect in the signal ratio in the repeat runs, not every such curve was filed as active; the % refers to the signal ratio;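 also: cells stimulated with agonist L165041 at 300 nM final during compound exposure; series mostly up to about 62 µM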)
Outline: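 Agonist L165041 (300 nM final) added with compound to PPARd-bla HEK293H UAS-bla reporter cells; 17 h incubation at 37 C. Read-out: LiveBLAzer FRET substrate, 2 h at room temperature, fluorescence intensity.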

[11] = biological target: Bile acid receptor (Homo sapiens) (UniProt Q96RI1); assay: qHTS assay to identify small molecule antagonists of the farnesoid-X-receptor (FXR) signaling pathway (AID 743217; active = well fitted inhibition curve with a large enough effect in the signal ratio in the repeat runs, not every such curve was filed as active; the % refers to the signal ratio)
Outline: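 Antagonist mode: chenodeoxycholic acid at 50 uM final stimulates a UAS-driven beta-lactamase reporter in HEK 293T FXR-bla cells during 16 h, 37C compound exposure. Read-out is FRET substrate fluorescence after 2 h at room temperature.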

[12] = qHTS assay to identify small molecule agonists of the farnesoid-X-receptor (FXR) signaling pathway - cell viability counter screen (AID 743218); also: nearly all actives have a fitted effect of over 45% in size; also: potency is read from the fitted curve at half-maximal effect
Outline: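 Viability counter screen in the same wells: CellTiter-Glo luminescence, 30 min room-temperature incubation, measured after the beta-lactamase read. Cells were GeneBLAzer FXR-UAS-bla HEK 293T, compound-treated 16 h at 37C.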

[13] = biological target: Bile acid receptor (Homo sapiens) (UniProt Q96RI1); assay: qHTS assay to identify small molecule agonists of the farnesoid-X-receptor (FXR) signaling pathway (AID 743220; active = well fitted activation curve with a large enough effect in the signal ratio in the repeat runs, not every such curve was filed as active; the % refers to the signal ratio)
Outline: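 FXR-UAS-bla HEK 293T cells carrying a UAS-driven beta-lactamase reporter were plated for 5 h at 37C/5% CO2, then exposed to DMSO-dissolved Tox21 10K compounds for 16 h at 37C. A LiveBLAzer B/G FRET substrate was loaded for 2 h at room temperature before fluorescence reading.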

[14] = qHTS assay to identify small molecule antagonists of the farnesoid-X-receptor (FXR) signaling pathway - cell viability counter screen (AID 743221; active = well fitted cell-killing curve with a large enough effect in the repeat runs, not every such curve was filed as active; also: nearly all actives have a fitted effect of over 50% in size)
Outline: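 In GeneBLAzer FXR-UAS-bla HEK 293T cells stimulated with 50 uM chenodeoxycholic acid (final), compounds acted for 16 h at 37 C. Viability was assessed afterwards by CellTiter-Glo luminescence.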

[15] = biological target: Peroxisome proliferator-activated receptor gamma (Homo sapiens) (UniProt P37231); assay: qHTS assay to identify small molecule antagonists of the peroxisome proliferator-activated receptor gamma (PPARg) signaling pathway (AID 743191; calls by dose curve; also: nearly all actives have a fitted effect of over 30% in size; also: potency is read from the fitted curve at half-maximal effect)
Outline: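 Beta-lactamase reporter under UAS control in HEK293H PPARg-bla cells; compound treatment 17 h at 37C. Read-out: fluorescence intensity after 1 h room-temperature incubation with LiveBLAzer B/G FRET substrate.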

[16] = qHTS assay for small molecule agonists of the antioxidant response element (ARE) signaling pathway - cell viability counter screen (AID 743203; calls by dose curve; also: nearly all actives have a fitted effect of over 55% in size)
Outline: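 Viability counter screen: CellTiter-Glo luminescence, read after 30 min at room temperature, in ARE-bla HepG2 wells. Compound exposure lasted 16 h at 37C/5% CO2, following a 5 h pre-incubation of the cells after plating.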

[17] = biological target: Vitamin D3 receptor (Homo sapiens) (UniProt P11473); assay: qHTS assay to identify small molecule agonists of the vitamin D receptor (VDR) signaling pathway (AID 743222; calls by dose curve)
Outline: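 Agonist mode, beta-lactamase reporter: fluorescence from LiveBLAzer B/G FRET substrate (2 h, room temperature) read after 16 h compound treatment at 37 C of VDR-bla cells, which were pre-incubated 4 h after seeding.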

[18] = biological target: Vitamin D3 receptor (Homo sapiens) (UniProt P11473); assay: qHTS assay to identify small molecule antagonists of the vitamin D receptor (VDR) signaling pathway (AID 743223; active = well fitted inhibition curve with a large enough effect in the signal ratio in the repeat runs, not every such curve was filed as active; the % refers to the signal ratio)
Outline: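 Agonist 1alpha,25-dihydroxyvitamin D3 (3 nM in well) was added with each compound to VDR-bla cells preincubated 4 h. Cells stood 16 h at 37C, then FRET substrate 2 h at room temperature; fluorescence intensity recorded.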

[19] = biological target: Peroxisome proliferator-activated receptor gamma (Homo sapiens) (UniProt P37231); assay: qHTS assay to identify small molecule agonists of the peroxisome proliferator-activated receptor gamma (PPARg) signaling pathway (AID 743094; active = well fitted activation curve with a large enough effect in the signal ratio in the repeat runs, not every such curve was filed as active; the % refers to the signal ratio)
Outline: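 Agonist activity was taken from a beta-lactamase reporter (FRET substrate, 1 h at room temperature) in HEK293H cells carrying a PPARg UAS-bla construct. Compounds in DMSO were incubated 17 h at 37C after a 5 h cell pre-incubation.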

Chain of Peroxisome proliferator-activated receptor delta (Homo sapiens) (Q03181 whole entry, looked up): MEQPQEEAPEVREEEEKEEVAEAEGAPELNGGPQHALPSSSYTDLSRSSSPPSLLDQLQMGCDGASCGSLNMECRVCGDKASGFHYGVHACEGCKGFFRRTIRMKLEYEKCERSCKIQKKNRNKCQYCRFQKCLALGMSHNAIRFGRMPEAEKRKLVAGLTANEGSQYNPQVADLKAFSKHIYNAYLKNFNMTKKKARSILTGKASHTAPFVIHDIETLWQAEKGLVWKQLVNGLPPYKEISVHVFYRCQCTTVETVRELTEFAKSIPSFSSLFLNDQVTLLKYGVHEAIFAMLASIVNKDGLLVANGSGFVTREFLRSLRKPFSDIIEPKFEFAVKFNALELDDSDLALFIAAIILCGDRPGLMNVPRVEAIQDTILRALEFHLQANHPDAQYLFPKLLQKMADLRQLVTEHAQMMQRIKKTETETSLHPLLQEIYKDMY
Chain of Bile acid receptor (Homo sapiens) (Q96RI1 whole entry, looked up): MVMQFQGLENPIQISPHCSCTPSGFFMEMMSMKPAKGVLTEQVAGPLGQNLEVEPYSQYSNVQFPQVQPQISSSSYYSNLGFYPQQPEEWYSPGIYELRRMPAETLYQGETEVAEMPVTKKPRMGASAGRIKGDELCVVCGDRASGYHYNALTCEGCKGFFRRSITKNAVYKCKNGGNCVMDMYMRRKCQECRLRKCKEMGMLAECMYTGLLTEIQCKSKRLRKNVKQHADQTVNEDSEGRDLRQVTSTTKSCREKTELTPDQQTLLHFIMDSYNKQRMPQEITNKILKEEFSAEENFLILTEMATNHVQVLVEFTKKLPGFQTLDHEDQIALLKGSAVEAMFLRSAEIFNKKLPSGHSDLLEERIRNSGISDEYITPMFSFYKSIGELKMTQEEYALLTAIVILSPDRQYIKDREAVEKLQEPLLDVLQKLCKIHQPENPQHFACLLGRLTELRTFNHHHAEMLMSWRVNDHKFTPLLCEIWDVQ
Chain of Peroxisome proliferator-activated receptor gamma (Homo sapiens) (P37231 whole entry, looked up): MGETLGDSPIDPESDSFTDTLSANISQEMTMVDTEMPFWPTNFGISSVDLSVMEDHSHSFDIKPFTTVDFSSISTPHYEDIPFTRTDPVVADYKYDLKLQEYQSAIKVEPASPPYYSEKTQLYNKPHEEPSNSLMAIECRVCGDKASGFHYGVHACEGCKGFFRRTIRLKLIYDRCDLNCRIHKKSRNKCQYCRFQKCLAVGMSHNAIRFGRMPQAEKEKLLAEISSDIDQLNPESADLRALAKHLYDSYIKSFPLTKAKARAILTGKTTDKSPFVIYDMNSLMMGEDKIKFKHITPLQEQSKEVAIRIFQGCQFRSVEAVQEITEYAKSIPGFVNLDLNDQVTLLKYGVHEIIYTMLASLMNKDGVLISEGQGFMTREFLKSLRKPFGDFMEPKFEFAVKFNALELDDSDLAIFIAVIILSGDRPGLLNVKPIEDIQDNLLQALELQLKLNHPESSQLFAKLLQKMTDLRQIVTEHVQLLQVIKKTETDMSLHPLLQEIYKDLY
Chain of Vitamin D3 receptor (Homo sapiens) (P11473 whole entry, looked up): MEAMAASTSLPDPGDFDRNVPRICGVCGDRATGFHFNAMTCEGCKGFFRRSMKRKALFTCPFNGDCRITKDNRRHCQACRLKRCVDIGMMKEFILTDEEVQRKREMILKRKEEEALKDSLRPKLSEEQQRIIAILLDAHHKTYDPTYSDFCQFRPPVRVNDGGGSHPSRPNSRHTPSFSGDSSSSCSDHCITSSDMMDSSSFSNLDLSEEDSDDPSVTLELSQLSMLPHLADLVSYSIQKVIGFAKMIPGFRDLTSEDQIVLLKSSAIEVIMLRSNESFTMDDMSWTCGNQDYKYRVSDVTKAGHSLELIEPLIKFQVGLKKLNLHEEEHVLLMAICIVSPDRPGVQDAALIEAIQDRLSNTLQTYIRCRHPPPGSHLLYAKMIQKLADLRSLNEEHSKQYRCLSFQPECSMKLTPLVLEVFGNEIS

| Structure (SMILES) | Potency [1] | Potency [2] | Potency [3] | Potency [4] | Potency [5] | outcome [6] | Potency [7] | outcome [8] | Potency [9] | Potency [10] | Potency [11] | Potency [12] | outcome [13] | Potency [14] | Potency [15] | Potency [16] | outcome [17] | outcome [18] | Potency [19] |
| --- | --- | --- | --- | --- | --- | --- | --- | --- | --- | --- | --- | --- | --- | --- | --- | --- | --- | --- | --- |
| O=C(O)CC(Cl)C(=O)O (configuration not stated) | inactive | inactive | inactive | 2.76 µM (active) | inactive | inactive | inactive | inactive | inactive | inactive | inactive | inactive | inactive | inactive | – | – | – | – | – |
| CC(=O)C(C)(C)C | inactive | inactive | inactive | inactive | – | inactive | – | – | inactive | – | – | inactive | – | inactive | inactive | inactive | – | – | – |
| COc1nn(CSP(=S)(OC)OC)c(=O)s1 | 68.6 µM (active) | inactive | – | – | – | – | – | – | – | – | – | – | inactive | inactive | 49 µM (active) | – | – | – | – |
| O=C(NC(=O)c1c(F)cccc1F)Nc1cc(Cl)c(Oc2ncc(C(F)(F)F)cc2Cl)c(Cl)c1 | inactive | inactive | inactive | – | inactive | – | – | – | inactive | inactive | – | 37.3 µM (active) | – | – | – | – | – | – | – |
| BrCCCCBr | inactive | inactive | inactive | – | inactive | inactive | – | – | – | – | – | – | – | inactive | – | – | – | – | – |
| CCCCCCC#N | inactive | inactive | – | inactive | – | inactive | inactive | inactive | inactive | inactive | inactive | inactive | inactive | inactive | inactive | inactive | inactive | inactive | – |
| CCBr | inactive | inactive | inactive | inactive | inactive | – | inactive | inactive | – | inactive | – | inactive | – | inactive | – | inactive | inactive | – | – |
| O=C1CN=C(c2ccccc2)c2cc(Cl)ccc2N1CC1CC1 | inactive | inactive | inactive | 32.2 µM (active) | inactive | – | – | – | – | – | – | – | – | inactive | – | inactive | inactive | inactive | – |
| COC(=O)c1cncn1C(C)c1ccccc1 (configuration not stated) | inactive | inactive | inactive | inactive | inactive | inactive | inactive | inactive | inactive | inactive | – | – | – | inactive | inactive | inactive | – | inactive | – |
| OCCCBr | inactive | inactive | inactive | – | – | inactive | – | – | – | – | – | – | – | – | – | – | – | – | inactive |
| CS/C(C)=N/OC(=O)N(C)SN(C)C(=O)O/N=C(\C)SC | inactive | inactive | inactive | inactive | inactive | – | inactive | inactive | – | – | inactive | – | inactive | – | – | – | – | – | – |
| Cl/C=C\Cl | inactive | inactive | inactive | inactive | inactive | – | – | inactive | inactive | inactive | – | inactive | – | – | – | inactive | inactive | inactive | – |
| CN(C)c1ccc(N(C)C)cc1 | inactive | inactive | inactive | – | inactive | inactive | – | – | inactive | – | inactive | – | inactive | – | – | inactive | – | – | inactive |
| Oc1ccc(Cl)c(Cl)c1Cl | inactive | inactive | inactive | – | inactive | inactive | inactive | inactive | inactive | inactive | – | – | inactive | – | – | – | inactive | inactive | inactive |

Reference: PubChem BioAssay (Tox21)
